1 compound from PubChem BioAssay AID493220 (National Center for Advancing Translational Sciences (NCATS), 2011) can be followed below.

The target of this assay is Polyunsaturated fatty acid lipoxygenase ALOX15 (Homo sapiens) (UniProt P16050). The experiment in a line: Inhibitors of 12-hLO (12-human lipoxygenase): 15hLO-1 Cuvette-Based Inhibition Counterscreen Assay for 12hLO Followup Compounds. As to conditions: purified 15hLO-1, UV 234 nm product formation. As for the experimental part:
Human lipoxygenase 15hLO-1 is a member of the closely related lipoxygenase family of enzymes which catalyze the site-specific oxidation of arachidonic acid to various hormone precursor molecules and as such is a candidate for drug development in a variety of disease areas, such as cancer and inflammation. The enzyme activity of 15hLO-1 was determined by a direct measurement of product formation by monitoring the absorbance at 234 nm in a 2 mL cuvette. IC50 values of inhibitors were obtained by measuring the enzymatic rate at a variety of concentrations (Carroll et al, Segraves et al). A purified preparation of human 15hLO-1 was supplied by Professor Ted Holman, University of California, Santa Cruz. This assay was run against 12hLO followup compounds with the goal of identifying selective 12hLO inhibitors. Assay Provider: Holman, T.R., University of California, Santa Cruz Screening Center PI: Austin, Christopher P. Screening Center: NIH Chemical Genomics Center
For control experiments, 2 mL of substrate buffer (10 uM arachidonic acid / 25 mM HEPES / 0.01% (v/v) Triton X-100, pH 8.0) was aliquoted in a cuvette with a magnetic stir bar. After equilibrium was ensured, an aliquot of inhibitor solvent was added (DMSO), and equilibrium was once again assured. […] 3; No change in absorbance ensured. […] 5; No change in absorbance ensured. […]
A general note: Counterscreens check selectivity or assay interference.

Records with an inconclusive call do not appear. The source made the active and inactive calls. The call rests on the fitted dose curve.

Chain of Polyunsaturated fatty acid lipoxygenase ALOX15 (Homo sapiens) (P16050 whole entry, looked up): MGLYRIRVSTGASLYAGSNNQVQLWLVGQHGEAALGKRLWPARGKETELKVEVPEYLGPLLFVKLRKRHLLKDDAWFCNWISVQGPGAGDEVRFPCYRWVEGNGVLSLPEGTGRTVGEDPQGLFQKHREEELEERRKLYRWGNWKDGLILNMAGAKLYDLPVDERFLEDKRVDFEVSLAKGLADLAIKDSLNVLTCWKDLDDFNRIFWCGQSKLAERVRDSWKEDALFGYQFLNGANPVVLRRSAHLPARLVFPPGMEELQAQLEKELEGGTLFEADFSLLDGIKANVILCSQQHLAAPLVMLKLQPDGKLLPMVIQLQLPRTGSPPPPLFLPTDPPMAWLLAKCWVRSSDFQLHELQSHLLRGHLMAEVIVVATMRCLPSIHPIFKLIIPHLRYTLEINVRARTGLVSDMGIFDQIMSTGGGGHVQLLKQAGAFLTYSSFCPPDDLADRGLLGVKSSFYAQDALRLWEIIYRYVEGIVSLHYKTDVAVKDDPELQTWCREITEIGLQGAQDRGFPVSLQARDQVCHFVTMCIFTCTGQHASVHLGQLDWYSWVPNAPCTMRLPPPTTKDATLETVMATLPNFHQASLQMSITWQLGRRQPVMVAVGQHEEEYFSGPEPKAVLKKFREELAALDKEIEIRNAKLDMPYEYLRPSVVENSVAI

As to `CC(Oc1ccc(Cl)cc1Cl)C(=O)Nc1ccc(S(=O)(=O)Nc2cnc3ccccc3n2)cc1` (stereo unspecified), the Potency was 30.8 µM (active).
